Results reported in the supplement of paper PMC6555819.

How the values were obtained:
Test in all cases: PBM binding z-score (relative to random genomic background probes); higher = stronger binding; sequences stand for … in GC…GCGATTGACAGCGTAGAATGAAGG
[1] = system: FXR:RXRa (NR concentration 270 nM, RXRa partner concentration 90 nM)
In short: (§1)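 Scanned fluorescence from custom Agilent 4×180K protein-binding microarrays was regression-normalized. Binding z-scores use random background probes as reference. Ligand-free nuclear receptor dimers were incubated on the arrays for 1 h and detected with antibodies against each partner (one per run).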

[2] = system: LXRa:RXRa (NR concentration 270 nM, RXRa partner concentration 90 nM)
In short: as §1

[3] = system: LXRa homodimer (NR concentration 270 nM)
In short: as §1

[4] = system: LXRb:RXRa (NR concentration 270 nM, RXRa partner concentration 90 nM)
In short: as §1

[5] = system: LXRb homodimer (NR concentration 270 nM)
In short: as §1

[6] = system: PPARa:RXRa (NR concentration 270 nM, RXRa partner concentration 90 nM)
In short: as §1

[7] = system: PPARg:RXRa (NR concentration 180 nM, RXRa partner concentration 90 nM)
In short: as §1

[8] = system: PPARg:RXRa 270nM:90nM, anti-RXR (NR concentration 270 nM, RXRa partner concentration 90 nM)
In short: as §1

[9] = system: PPARg:RXRa 30nM:10nM, anti-RXR (NR concentration 30 nM, RXRa partner concentration 10 nM)
In short: as §1

[10] = system: PPARg:RXRa 90nM:30nM, anti-RXR (NR concentration 90 nM, RXRa partner concentration 30 nM)
In short: as §1

[11] = system: PPARg:RXRa DBDmut IVT, anti-RXR (DBD mutation: RXRa K156A/R161A, NR concentration 270 nM, RXRa partner concentration 90 nM)
In short: as §1

[12] = system: PPARg:RXRa IVT, anti-PPARg (NR concentration 270 nM, RXRa partner concentration 90 nM)
In short: as §1

[13] = system: PPARg DBDmut IVT, anti-PPARg (DBD mutation: PPARg1 K132A/R137A, NR concentration 270 nM)
In short: as §1

[14] = system: PPARg homodimer (NR concentration 180 nM)
In short: as §1

[15] = system: PXR:RXRa (NR concentration 270 nM, RXRa partner concentration 90 nM)
In short: as §1

[16] = system: PXR homodimer (NR concentration 270 nM)
In short: as §1

[17] = system: RARa homodimer (NR concentration 270 nM)
In short: as §1

[18] = system: RARb:RXRa (NR concentration 270 nM, RXRa partner concentration 90 nM)
In short: as §1

[19] = system: PPARg DBDmut:RXRa IVT, anti-PPARg (DBD mutation: PPARg1 K132A/R137A, NR concentration 270 nM, RXRa partner concentration 90 nM)
In short: as §1

[20] = system: RARa:RXR (NR concentration 270 nM, RXRa partner concentration 90 nM)
In short: as §1

Row | Sequence | PBM binding z-score [1] | PBM binding z-score [2] | PBM binding z-score [3] | PBM binding z-score [4] | PBM binding z-score [5] | PBM binding z-score [6] | PBM binding z-score [7] | PBM binding z-score [8] | PBM binding z-score [9] | PBM binding z-score [10] | PBM binding z-score [11] | PBM binding z-score [12] | PBM binding z-score [13] | PBM binding z-score [14] | PBM binding z-score [15] | PBM binding z-score [16] | PBM binding z-score [17] | PBM binding z-score [18] | PBM binding z-score [19] | PBM binding z-score [20]
1 | ATATGTAGGTTAGGGTCATTCTGAAAGTAGGGAA | 4.59 | 3.97 | 1.34 | 4.53 | 1.8 | 5.46 | 7.45 | 6.24 | 3.83 | 5.9 | 6.26 | 6.44 | 1.97 | 2.88 | 4.18 | 1.87 | 1.91 | 3.35 |  | 
2 | CCTACTGGGCCAAGGTCATAGATCAGTCAAAGCA | 2.72 | 2.93 | 0.673 | 2.72 | -0.469 | 4.19 |  | 4.41 | 2.23 | 3.84 | 3.5 | 4.88 | -0.588 | 2.21 | 3.28 | 0.536 | 0.339 | 3.23 | 0.145 | 4.12
3 | CGAACTAGGTAACCAGGACAGTGAAGAGGTTGGA | -0.0198 | -0.368 | -0.222 | -0.525 | -0.784 | 1.66 | 2.32 | 2 | 0.303 | 0.958 | 6.32 | 5.77 | -0.0996 | 0.22 | -0.312 | 0.0727 | -0.648 | 0.0285 |  | -0.0151
4 | ATATGTAGGTTAGCGTCATTCAGAAAGTAGGGAA | 0.121 | 0.529 | -0.273 | 0.174 | 0.215 | 2.81 | 4.14 | 3.23 | 1.36 | 2.32 | 6.57 | 6.84 | 1.38 | 0.87 | -0.0758 | 0.0634 | 0.244 | 0.594 |  | -0.121
5 | CGCACTAGGTCACCAGGACAGTGAAGAGGTTGGA | 3.84 | 2.51 | 0.256 | 1.9 | -0.125 | 4.91 | 8.32 | 6.61 | 4.56 | 6.23 | 8.2 | 8.52 | 2.13 | 1.92 | 1.29 | 0.413 | 0.466 | 4.12 |  | 2.48
6 | ATATGTAGGTTAGGATCATTCAGAAAGTAGGGAA | 0.633 | 0.786 | 0.139 | 0.95 | 0.084 | 2.83 | 3.9 | 3.07 | 1.22 | 2.31 | 6.17 | 6.13 | 1.84 | 1.69 | 0.594 | 0.622 | 1.36 | 0.759 |  | 0.758
7 | TTATCAAGGTGAAAGGTCGTTGATGCACGCCTTG | 3.92 | 3.41 | 0.476 | 2.84 | 0.104 | 5.86 |  | 9.22 | 9.21 | 11 | 4.86 | 6.15 | 1.43 | 2.37 | 3.99 | 0.766 | 0.465 |  | 1.25 | 5.9
8 | CAAACTAGGTCAAGGTCAAATTCGGTTTGTGCCA | 6.94 | 5.69 | 5.04 | 5.06 | 2.23 | 6.07 |  | 7.8 | 6.71 | 8.35 | 8.72 | 8.78 | 3.07 | 4.71 | 5.45 | 2.83 | 2.26 | 5.09 | 2.45 | 5.82
9 | TCTTGTAGATCAAAGGTCAAGAAAGCCGAAGCCT | 4.71 | 5.21 | 2.41 | 5.03 | 1.25 | 6.32 |  | 9.37 | 8.45 | 10.1 | 2.63 | 4.93 | 0.612 | 2.55 | 4.83 | 0.853 | 0.488 | 4.74 | -0.0392 | 6.09
10 | CGTCGAAGGTCAATGCTAGGTCAGTGAAAGCATT | 6.95 | 5.54 | 2.6 | 4.32 | 0.906 | 5.41 |  | 4.82 | 1.4 | 3.63 | 2.56 | 3.93 | -1.09 | 4.55 | 4.73 | 0.726 | 0.867 | 5.19 | -0.174 | 6.43
11 | AGAATGGGGTTAAGATCAGGGAAACAGAATACAT | 4.23 | 3.54 | 0.59 | 4.19 | 2.1 | 5.62 |  | 4.5 | 2.12 | 3.37 | 3.55 | 3.66 | 1.97 | 2.18 | 2.98 | 2.24 | 1.79 | 2.47 | 1.77 | 3.46
12 | ATAGAAAGGTCGAAGGTGAGTATACCCACCCGAA | 4.15 | 3.25 | 0.28 | 2.61 | 0.606 | 4.56 |  | 5.47 | 2.38 | 4.64 | 0.0338 | 2.05 | 0.496 | 1.85 | 2.82 | 0.22 | 0.667 | 3.64 | 1.17 | 4.08
13 | CGTCCAAGGTCAGCAGGTGAGTGAAAGCGACGTG | 5.14 | 3.02 | -0.383 | 2.08 | -0.689 | 4.13 |  | 3.7 | 0.511 | 2.24 | 2.8 | 3 | -0.746 | 3.15 | 2.41 | 0.206 | 0.593 | 4.87 | -0.33 | 3.32
14 | AATACAGGGTCACTAGGTCAGAGTAGGTACGAAT | 6.69 | 5.67 | 2.22 | 4.43 | 1.37 | 6.03 |  | 7.62 | 4.74 | 7.08 | 5.74 | 6.99 | 2.61 | 4.65 | 4.34 | 1.23 | 1.85 | 4.67 | 2.72 | 5.62
